Hit rate of the full screen: of about 190,000 compounds, about 220 (0.12%) were called active. Roughly 2% stayed inconclusive and do not appear here. This excerpt belongs to a sample that is enriched for actives. Unmarked numbers belong to inactive results.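 Rule for the calls: active = GTP binding at least 20 percentage points away from the 100% baseline, in either direction, so actives lie on both sides; inconclusive = Compound likely fluorescent itself, or too few beads counted; inactive = the rest.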
target: Ras-related C3 botulinum toxin substrate 1 (Homo sapiens) (UniProt P63000); assay: activated Rac1 mutant nucleotide binding changes – biochemical, bead-based flow cytometry, multiplex, fluorescent GTP, primary screen (AID 764); conditions: GST-Rac1 activated beads, at 10 µM, actives lie on both sides, 100% means binding = to untreated wells

**Q.** How did the percent activity (GTP binding) turn out when `CC[n+]1c(C)n(-c2ccccc2)c2ccc(NC(C)=O)cc21` was run?
**A.** 96%

**Q.** How did the percent activity (GTP binding) turn out when `CC1(C)OC(=O)C(=CSc2ccc(C(C)(C)C)cc2)C(=O)O1` was run?
**A.** 96%

**Q.** How did the percent activity (GTP binding) turn out when `C/C(CC(=O)Nc1ccc(C)cc1C)=N\NC(=O)C(C)C` was run?
**A.** 98%

**Q.** How did the percent activity (GTP binding) turn out when `CN(C)C(CNC(=O)c1cccc(C#N)c1)c1ccco1` (stereo not given) was run?
**A.** 97%

**Q.** Which percent activity (GTP binding) does the source give for `CCC(C)c1ccc(NC(=S)NCc2ccccn2)cc1` (stereo not given) here?
**A.** 94%

**Q.** `NS(=O)(=O)c1ccc(NC(=O)COC(=O)CCc2c[nH]c3ccccc23)cc1` was tested. Which percent activity (GTP binding) did it give?
**A.** 99%

**Q.** `CSc1ncnc2sc(C)c(C)c12` was tested. Which percent activity (GTP binding) did it give?
**A.** 93%

**Q.** With `Cc1cc(C(=O)CC#N)c(C)n1-c1c(C)n(C)n(-c2ccccc2)c1=O` as the molecule, how does the percent activity (GTP binding) read?
**A.** 96%

**Q.** Which percent activity (GTP binding) does the source give for `CC(=O)C1C(c2ccc(Cl)cc2)c2c(n[nH]c2C)CC1(C)O` (stereo not given) here?
**A.** 97%

**Q.** `CCCC(=O)NC(=S)Nc1ccc(CN2CCOCC2)cc1` was tested. Which percent activity (GTP binding) did it give?
**A.** 95%

**Q.** Which percent activity (GTP binding) does the source give for `N=C1C(c2nc3ccccc3s2)=C(O)CN1NC(=O)c1ccc([N+](=O)[O-])cc1` here?
**A.** 84%

**Q.** With `Cc1ccc(C)c(NC(=O)CCC(=O)N/N=C2/CC(=O)CC(C)(C)C2)c1` as the molecule, how does the percent activity (GTP binding) read?
**A.** 96%

**Q.** With `Cc1cnc(C(=O)OCC(=O)N2CCc3ccccc32)cn1` as the molecule, how does the percent activity (GTP binding) read?
**A.** 96%

**Q.** How did the percent activity (GTP binding) turn out when `O=C(O)c1ccc(/C=N/NC(=S)NCc2ccccc2)cc1` was run?
**A.** 94%

**Q.** For `COCCN(CCOC)S(=O)(=O)c1ccc(C(=O)Nc2nc3c(s2)CCc2ccccc2-3)cc1`, which percent activity (GTP binding) is on record?
**A.** 100%

**Q.** `CS(=O)(=O)Nc1cccc(-c2cn3ccccc3n2)c1` was tested. Which percent activity (GTP binding) did it give?
**A.** 96%

**Q.** `Cc1cccc2c1N(CCOc1ccccc1)C(=O)C2=O` was tested. Which percent activity (GTP binding) did it give?
**A.** 98%

**Q.** With `O=C(Nc1nnc(Cc2ccccc2)s1)c1cnccn1` as the molecule, how does the percent activity (GTP binding) read?
**A.** 99%

**Q.** With `Cc1ccc(CC2CC(=O)N(c3nc(C)cc(C)n3)C2=O)cc1` (stereo not given) as the molecule, how does the percent activity (GTP binding) read?
**A.** 97%

**Q.** Which percent activity (GTP binding) does the source give for `O=C(Cc1ccc(Cl)cc1)NCc1nc(-c2ccccc2)no1` here?
**A.** 91%

**Q.** With `COC(=O)C1=C(C)N(C)C(=O)NC1c1ccc([N+](=O)[O-])o1` (stereo not given) as the molecule, how does the percent activity (GTP binding) read?
**A.** 93%

**Q.** For `CCOC(=O)c1[nH]cnc1C(=O)Nc1ccccc1C`, which percent activity (GTP binding) is on record?
**A.** 95%

**Q.** Which percent activity (GTP binding) does the source give for `CCCCc1ccc(NC(=S)NCCCN2CCOCC2)cc1` here?
**A.** 94%

**Q.** `COc1ccc(/C=C/CN2CCCC(C(=O)c3cc(F)ccc3F)C2)cc1` (stereo not given) was tested. Which percent activity (GTP binding) did it give?
**A.** 96%

**Q.** With `S=C(Nc1ccc(Br)cc1Cl)N1CCC2(CC1)OCCO2` as the molecule, how does the percent activity (GTP binding) read?
**A.** 98%

**Q.** Which percent activity (GTP binding) does the source give for `CCC(=O)N1CCC(C(N)=O)(N2CCCCC2)CC1` here?
**A.** 96%

**Q.** `O=C(/C=C\c1cn(-c2ccccc2)nc1-c1cccs1)N1CCOCC1` was tested. Which percent activity (GTP binding) did it give?
**A.** 103%

**Q.** With `CN(C)C(=O)c1cccn(Cc2cccc(C(F)(F)F)c2)c1=O` as the molecule, how does the percent activity (GTP binding) read?
**A.** 94%

**Q.** How did the percent activity (GTP binding) turn out when `COc1cc2sc(C)nc2cc1C` was run?
**A.** 95%

**Q.** Which percent activity (GTP binding) does the source give for `Cc1cccc(C)c1NC(=O)C1CCCN1C(=O)OC(C)(C)C` (stereo not given) here?
**A.** 97%

**Q.** `CCC(C)N(C(=O)COC(=O)C1C(C(=O)OC)=C(C)NC(C)=C1C(=O)OC)C1CCS(=O)(=O)C1` (stereo not given) was tested. Which percent activity (GTP binding) did it give?
**A.** 95%

**Q.** With `CCOc1ccc(CN2CCN(Cc3ccc(C)o3)CC2CCO)cc1` (stereo not given) as the molecule, how does the percent activity (GTP binding) read?
**A.** 96%

**Q.** How did the percent activity (GTP binding) turn out when `C/C(=N/N1CCN(Cc2cccc3ccccc23)CC1)c1cccnc1` was run?
**A.** 95%

**Q.** With `CCn1c(CNC(=O)c2ccco2)nnc1SCC(=O)Nc1cccc(F)c1` as the molecule, how does the percent activity (GTP binding) read?
**A.** 98%

**Q.** For `CC(C)(C)C(=O)CSc1nc2ccccc2o1`, which percent activity (GTP binding) is on record?
**A.** 96%

**Q.** How did the percent activity (GTP binding) turn out when `CCOC(=O)c1sc(/N=C/C2=C(O)CC(C)(C)CC2=O)c(C(=O)OCC)c1C` was run?
**A.** 95%

**Q.** Which percent activity (GTP binding) does the source give for `CCCN(CC(=O)Nc1ccccc1C)C(=O)c1cc(=O)[nH]c2ccccc12` here?
**A.** 95%

**Q.** `C/C=C/c1ccc(OCC(O)CN2CCCCCCC2)c(OC)c1` (stereo not given) was tested. Which percent activity (GTP binding) did it give?
**A.** 96%

**Q.** `CC(=O)NC1(c2ccc(F)cc2)CCN(C(=O)c2c(F)cccc2F)CC1` was tested. Which percent activity (GTP binding) did it give?
**A.** 92%

**Q.** `O=C(CN1CCSCC1)N/N=C/c1ccc(Cl)cc1` was tested. Which percent activity (GTP binding) did it give?
**A.** 95%

**Q.** Which percent activity (GTP binding) does the source give for `CC(C)Oc1ccccc1C(=O)NC(CO)C(=O)O` (stereo not given) here?
**A.** 96%

**Q.** With `O=C(COC(=O)c1ccc(F)cc1)Nc1nc2ccc([N+](=O)[O-])cc2s1` as the molecule, how does the percent activity (GTP binding) read?
**A.** 93%

**Q.** `CCOC(=O)N1CCN(CCC(=O)Nc2cc(OC)ccc2OC)CC1` was tested. Which percent activity (GTP binding) did it give?
**A.** 96%

**Q.** Which percent activity (GTP binding) does the source give for `CCc1ccc(-n2c(SCc3cc(=O)n4cc(Br)ccc4n3)nc3[nH]ncc3c2=O)cc1` here?
**A.** 94%

**Q.** `CCOc1ccc(N2C(=O)Nc3ccccc3C2(O)C(=O)NCc2ccco2)cc1` (stereo not given) was tested. Which percent activity (GTP binding) did it give?
**A.** 99%

**Q.** How did the percent activity (GTP binding) turn out when `CCN(C(=O)Cc1nc(N)n[nH]1)C1(C(=O)Nc2ccccc2)CCCCC1` was run?
**A.** 97%

**Q.** Which percent activity (GTP binding) does the source give for `CN(C)N(C)C(=O)C(O)(c1ccccc1)c1ccccc1` here?
**A.** 96%

**Q.** With `CC(NC(=O)COC(=O)c1ccc(Cl)cc1O)c1ccc(F)cc1` (stereo not given) as the molecule, how does the percent activity (GTP binding) read?
**A.** 99%

**Q.** `Cc1cc(C)c(C#N)c(N2CCC(C(N)=O)CC2)n1` was tested. Which percent activity (GTP binding) did it give?
**A.** 98%

**Q.** For `COc1cc2c(C(=O)N3CCN(C)CC3)c(CSc3ccccc3)n(C)c2cc1Br`, which percent activity (GTP binding) is on record?
**A.** 94%

**Q.** `CCC(=O)Nc1ccc(Nc2nc(Cl)nc(Nc3ccc(NC(=O)CC)cc3)n2)cc1` was tested. Which percent activity (GTP binding) did it give?
**A.** 94%

**Q.** For `CCOP(=O)(OCC)C(Nc1ccc([N+](=O)[O-])cc1)c1ccc(Cl)cc1` (stereo not given), which percent activity (GTP binding) is on record?
**A.** 92%

**Q.** With `CCOC(=O)C1=NOC(Cn2cc(C(C)=O)c(=O)[nH]c2=O)C1` (stereo not given) as the molecule, how does the percent activity (GTP binding) read?
**A.** 92%

**Q.** Which percent activity (GTP binding) does the source give for `COc1cc(/C=N/NC(=S)Nc2cccnc2)cc(OC)c1O` here?
**A.** 89%

**Q.** `CSc1nsc(SC)c1NC(=O)OC1CCCCC1` was tested. Which percent activity (GTP binding) did it give?
**A.** 33% (active)

**Q.** With `COc1ccc(NC(=O)c2c(SC)nsc2SC)cc1` as the molecule, how does the percent activity (GTP binding) read?
**A.** 100%

**Q.** How did the percent activity (GTP binding) turn out when `O=C(O)/C=C/c1cn(-c2ccccc2)nc1-c1cccs1` was run?
**A.** 89%

**Q.** Which percent activity (GTP binding) does the source give for `O=C(O)c1cccc(NC(=O)c2cc(-c3cccc(Cl)c3)nc3ccccc23)c1` here?
**A.** 93%

**Q.** With `CCN(CC)S(=O)(=O)c1ccc(N2CCOCC2)c(NC(=O)C2COc3ccccc3O2)c1` (stereo not given) as the molecule, how does the percent activity (GTP binding) read?
**A.** 97%

**Q.** For `COCCCNC(NC(=O)c1ccc(OC)cc1)C(Cl)(Cl)Cl` (stereo not given), which percent activity (GTP binding) is on record?
**A.** 95%

**Q.** With `Cc1nc2ccccn2c1C(=O)NN=C1CCN(C)CC1` as the molecule, how does the percent activity (GTP binding) read?
**A.** 98%

**Q.** For `C=CCN(CC=C)S(=O)(=O)c1ccc(C(=O)Nc2nc3c(s2)CCc2ccccc2-3)cc1`, which percent activity (GTP binding) is on record?
**A.** 54% (active)

**Q.** With `CCOC(=O)/C(=N\Nc1ccccc1[N+](=O)[O-])c1csc(Nc2ccccc2)n1` as the molecule, how does the percent activity (GTP binding) read?
**A.** 91%

**Q.** For `CCOc1cc(NS(=O)(=O)c2ccc(OC)cc2)c(OCC)cc1NC(C)=O`, which percent activity (GTP binding) is on record?
**A.** 97%

**Q.** Which percent activity (GTP binding) does the source give for `CC(=O)Nc1ccc(Sc2ccccc2C(=O)N2CCCC2)cn1` here?
**A.** 98%

Source: PubChem BioAssay AID764 (NMMLSC, 2007)
